uPA surface inh – inhibitors of cell surface uPA generation; cell surface uPA generation assay, qHTS; Potency, µM (highest dose often 38.3 µM), for the others: at the top dose activity change, negative = inhibition, usual class: inhibitors; hit rate 0.31% among 330,000; active = well fitted inhibition curve with a large enough effect; inconclusive = small, poorly fitted or top-dose-only effect; inactive = no such curve, though single readings can be large or run the other way; tested in mouse RAW 264.7 cells; also: potency is read from the fitted curve at half-maximal effect; % is scaled to controls: 0 for no effect and ±100 for the full control effect; nearly all actives have a fitted effect of over 55% in size
RORg inh – blocks mouse ROR gamma transcriptional activity | P51450 | Drosophila S2 Gal4-RORgamma UAS-luciferase reporter, 20 h | Potency, µM (top dose mostly 53.6 µM), without a hit: at the top dose activity change, negative = inhibition, usual class: inhibitors | hit rate 5.4% among 310,000 | AID 2551; also: potency is read from the fitted curve at half-maximal effect; % is scaled to controls: 0 for no effect and ±100 for the full control effect; nearly all actives have a fitted effect of over 60% in size
Target sequence (P51450 whole entry, looked up, the tested form may be a part): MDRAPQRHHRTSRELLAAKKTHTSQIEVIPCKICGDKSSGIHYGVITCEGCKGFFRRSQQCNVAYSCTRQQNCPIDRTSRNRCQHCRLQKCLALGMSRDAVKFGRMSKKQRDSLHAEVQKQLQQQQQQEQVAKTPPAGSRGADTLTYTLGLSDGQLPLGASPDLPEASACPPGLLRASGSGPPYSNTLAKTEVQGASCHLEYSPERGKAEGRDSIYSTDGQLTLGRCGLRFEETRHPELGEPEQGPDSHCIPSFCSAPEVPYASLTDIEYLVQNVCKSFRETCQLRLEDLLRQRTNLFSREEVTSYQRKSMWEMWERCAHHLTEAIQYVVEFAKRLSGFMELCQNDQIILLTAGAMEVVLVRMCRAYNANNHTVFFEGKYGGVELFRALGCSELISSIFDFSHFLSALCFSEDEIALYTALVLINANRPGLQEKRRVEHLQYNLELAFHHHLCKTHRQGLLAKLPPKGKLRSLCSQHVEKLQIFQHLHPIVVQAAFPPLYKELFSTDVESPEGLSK
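Schneider cells (Drosophila), stable Gal4 DBD–ROR gamma + UAS-luc; 1 hr cmpd preincubation; Cu2+ induction 700 uM final; 20 hr ambient; luminescence.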
TRPV1 ag – agonists of human vanilloid receptor 1 (TRPV1); activation, % at 8.33 µM; hit rate 0.19% among 320,000; AID 540275; TRPV1-expressing cells, Fluo-8 calcium influx, agonist mode; in the data active = activation above about 80%; inconclusive = between about 30% and that limit; also: 0% is about no effect
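Fluo-8 calcium influx in TRPV1-expressing cells, kinetic read (ex 480/em 520 nm). Compound added and read 3 min for agonist activity, followed by capsaicin at EC20 final and 2 min further read for enhancement.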
TRPV1 PAM – enhances activation of the human vanilloid receptor TRPV1; TRPV1-expressing cells, Fluo-8 calcium influx, capsaicin EC20 potentiation; potentiation, % at 8.33 µM; hit rate 0.02% among 320,000; AID 540277; in the data active = potentiation above about 80%; inconclusive = between about 30% and that limit; also: 0% is about no effect
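TRPV1-expressing cells were cultured overnight at 35.5C and loaded with Fluo-8 calcium dye for 40 to 90 min at room temperature. After a 10 s baseline, compound was added and calcium influx was read kinetically for 3 min (ex 480/em 520 nm).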
Gal4-VP16 FLuc – Gal4-VP16 reporter inhibition counter-screen; Drosophila S2 Gal4-VP16 UAS-luciferase, luminescence, 20 h; Potency, µM (titrated, usually from 53.6 µM), inactives show at the top dose activity, negative = inhibition, hits mostly inhibitors; hit rate 3.5% among 310,000; AID 2546;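 also: Gal4-VP16 expression switched on by copper sulfate through the metallothionein promoter; potency is read from the fitted curve at half-maximal effect; % is scaled to controls: 0 for no effect and ±100 for the full control effect; nearly all actives have a fitted effect of over 50% in size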
* = called active by the depositor; u = inconclusive; x = not tested or not shown; ! = repeats disagree; [ ] = dose if it differs, or a comment. Sampled rows, rich in hits. Any-hit rate of the full collection: about 5.8%. Unless noted, calls follow the shape of the dose curve; as a rule, active = well fitted curve in the direction sought with a large enough effect; inconclusive = small, poorly fitted or top-dose-only effect, or another doubt; inactive = no such curve, though single readings can be large; an effect the other way counts as inactive or inconclusive.

SMILES | uPA surface inh | RORg inh | TRPV1 ag | TRPV1 PAM | Gal4-VP16 FLuc
CC1=CC(=O)c2c(O)cccc2C1=O | x | 14µM* | x | x | 13µM*
CC(=O)OC1C[C@@]2(C)C(c3ccoc3)C[C@H]3O[C@@]32[C@@]2(C)C(=O)C(O)=C3C(C)(C)C(=O)C=C[C@]3(C)C12 (some centres undefined) | x | 3.2µM* | x | x | 3.2µM*
CC(=O)N(C)c1ccc(OCC(O)CN(c2ccccc2C)S(=O)(=O)c2ccc(C)cc2)cc1 (centres undefined) | u | 23% | 14 | -6 | -20%
CN1C(=O)[C@]23CC4=CC=C[C@H](O)[C@H]4N2C(=O)[C@@]1(CO)SS3 | x | 0.045µM* | x | x | 0%
Cc1cc(C)c(-n2c(O)c(/C=N/NC(=O)c3ccncc3)c(=O)[nH]c2=O)c(C)c1 | 5% | -22% | 16 | -8 | 7%
C(=NC1CCCCC1)=NC1CCCCC1 | x | u | x | x | 2.2µM*
O=C1CC[C@]2(O)C3Cc4ccc(O)c5c4C2(CCN3CC2CC2)C1O5 (some centres undefined) | x | 9% | x | x | -3%
Cc1ccc(-c2cc(-c3ccc(C)cc3)[n+](-c3ccccc3)c(-c3ccc(C)cc3)c2)cc1 | u | x | 4 | 5 | x
O=[N+]([O-])C(Br)(CO)CO | x | -40%[10 µM] | x | x | u
CCN(CC)C(=O)[C@H]1C[C@H](CC(=O)NCc2ccc(OC)c(OC)c2)C(=O)N2CCc3c([nH]c4ccc(Cl)cc34)[C@]12C | 10µM* | x | x | x | x
O=[N+]([O-])c1cc(Cl)c(Cl)c(Cl)c1 | x | -6% | x | x | -1%
NC(=O)O | x | 2% | x | x | 0%
CCn1ccnc1CN1CCCC(C(=O)c2cc(Cl)ccc2OC)C1 (centres undefined) | -10% | 21% | 8 | -7 | -27%
Fc1ccc(C(OCCN2CCN(CCCc3ccccc3)CC2)c2ccc(F)cc2)cc1 | u | 28µM*! | x | x | 32µM*!
CN(C)P(=NC(=S)c1cccn1C)(N(C)C)N(C)C | -13% | 7.9µM* | 2 | 4 | 16µM*
O=C1NC(=O)N(Cc2ccc(F)cc2)C(=O)/C1=C\C=C\c1ccco1 | -14% | u | 14 | 9 | u
CC(C)Sc1nnc([C@@H](N)Cc2ccccc2)o1 | 4% | -57% | -4 | 7 | 11µM*
CC[C@H](C)[C@H](NC(=O)CN)C(=O)N[C@@H](CC(C)C)C(=O)NCC(=O)N[C@@H](Cc1ccccc1)C(=O)N[C@H](C(=O)N[C@@H](Cc1ccccc1)C(=O)N[C@H](C(=O)N[C@@H](CC(C)C)C(=O)O)[C@@H](C)O)C(C)C | x | 21% | x | x | -3%
CC(C)C[C@H]1C(=O)N2CCC[C@@H]2[C@@]2(O)O[C@](NC(=O)[C@@H]3C=C4c5cccc6[nH]cc(c56)C[C@@H]4N(C)C3)(C(C)C)C(=O)N12 | x | 9%[16.9 µM] | x | x | -12%[17 µM]
Nc1ccccc1-c1ccccc1 | x | 32% | x | x | 5%
CC1OC(O[C@@H]2C(O)CC(O[C@@H]3C(O)C[C@@H](OC4CC[C@]5(C)[C@H](CC[C@H]6[C@@H]5CC[C@]5(C)C(C7=CC(=O)OC7)C(O)C[C@@]65O)C4)OC3C)OC2C)CC(O)C1O (some centres undefined) | x | 2.2µM* | x | x | -3%
C[C@H]1O[C@@H](OC2CC[C@]3(C=O)[C@H]4CC[C@]5(C)[C@@H](C6=CC(=O)OC6)CC[C@]5(O)[C@@H]4CC[C@]3(O)C2)CC2OC(C)(C)OC21 (some centres undefined) | 6% | 16µM* | 0 | 3 | -1%
O=[N+]([O-])c1ccc(NCc2ccccc2)c2nonc12 | -2% | -3% | 126* | -7 | -5%
Cc1ccc(Nc2nc(N)nc(CCl)n2)c(C)c1 | 4µM* | -42% | -3 | -2 | u
C=C(C)CN1CC[C@]23c4c5ccc(O)c4O[C@H]2c2[nH]c4ccccc4c2C[C@@]3(O)C1C5 | x | -5% | -1 | 6 | -20%
SMILES | uPA surface inh | RORg inh | TRPV1 ag | TRPV1 PAM | Gal4-VP16 FLuc
COc1cc2c(cc1OC)[C@@H]1C(=O)c3ccc(OC)c(CC=C(C)C)c3OC1CO2 (some centres undefined) | x | 7.9µM* | x | x | 1.4µM*
O=c1[nH]c(=S)n(C2CC2)c(O)c1/C=N/Nc1ccccc1 | 2% | 13% | -4 | 4 | 1%
CCn1ccnc1CN1CCCC(C(=O)c2cc(C)c(OC)c(C)c2)C1 (centres undefined) | -6% | 2.5µM* | -2 | 12 | 11µM*
OC[C@H]1O[C@@H](n2cnc3cc(Cl)c(Cl)cc32)[C@H](O)[C@@H]1O | 8.9µM* | x | 0 | -5 | x
O=C(/C=C/c1ccccc1)C1C(=O)c2ccccc2C1=O | -10% | u | -2 | 4 | 8.9µM*
Oc1cccc2nc3ccccc3nc12 | u | u | 0 | u | 5µM*
c1ccc(CCCN2CCN(CCOC(c3ccccc3)c3ccccc3)CC2)cc1 | u | 32µM* | x | x | u
COC(=O)C1(O)CC2OC1(C)n1c3ccccc3c3c4c(c5c6ccccc6n2c5c31)C(=O)NC4 (centres undefined) | x | -20%[10 µM] | x | x | u
CN1CC(CNC(=O)OCc2ccccc2)CC2c3cccc4c3c(cn4C)CC21 (centres undefined) | x | 16µM* | x | x | u
CC(=O)OC1C(=O)[C@]2(C)C(O)CC3OC[C@]3(OC(C)=O)C2[C@@H](OC(=O)c2ccccc2)[C@]2(O)CC(O)C(C)=C1C2(C)C (some centres undefined) | x | -22% | x | x | -12%
C[C@]12CC[C@H]3[C@@H](CCC4=CC(=O)CC[C@@]43C)[C@@H]1CC[C@@H]2C(=O)CO | 4µM* | u | 7 | 9 | 2%
Cl/C=C/Cl | x | -2% | x | x | -26%
CC[C@H](C)[C@H](NC(=O)[C@H](CCCN=C(N)N)NC(=O)[C@H](CCCN=C(N)N)NC(=O)[C@H](CC(C)C)NC(=O)[C@H](Cc1ccccc1)NC(=O)CNC(=O)CNC(=O)[C@@H](N)Cc1ccc(O)cc1)C(=O)N[C@@H](CCCN=C(N)N)C(=O)N1CCC[C@H]1C(=O)N[C@@H](CCCCN)C(=O)N[C@@H](CC(C)C)C(=O)N[C@@H](CCCCN)C(=O)O | x | 13% | x | x | -20%
C=C(C)[C@]12C[C@@H](C)[C@@]34OC(Cc5ccccc5)(O[C@@H]1[C@@H]3C=C(COC(=O)Cc1cc(OC)c(O)cc1I)C[C@]1(O)C(=O)C(C)=C[C@@H]41)O2 | x | 8% | x | x | u
C=C(C)CN1CC[C@@]23c4c5ccc(O)c4O[C@H]2c2[nH]c4ccccc4c2C[C@]3(O)[C@@H]1C5 | x | -39% | x | x | 28µM*

High-throughput results deposited in PubChem by National Center for Advancing Translational Sciences (NCATS).
